# Source: PubChem BioAssay (National Center for Advancing Translational Sciences (NCATS))
# Pol kappa inh: DNA polymerase kappa (human) inhibition. Q9UBT6. purified Pol kappa, fluorescent DNA synthesis assay, 10 min. Potency, µM (highest dose often 107 µM), most hits filed as inhibitors. actives 0.53% (n = 400,000). AID 588579
# Target sequence (Q9UBT6 whole entry, looked up): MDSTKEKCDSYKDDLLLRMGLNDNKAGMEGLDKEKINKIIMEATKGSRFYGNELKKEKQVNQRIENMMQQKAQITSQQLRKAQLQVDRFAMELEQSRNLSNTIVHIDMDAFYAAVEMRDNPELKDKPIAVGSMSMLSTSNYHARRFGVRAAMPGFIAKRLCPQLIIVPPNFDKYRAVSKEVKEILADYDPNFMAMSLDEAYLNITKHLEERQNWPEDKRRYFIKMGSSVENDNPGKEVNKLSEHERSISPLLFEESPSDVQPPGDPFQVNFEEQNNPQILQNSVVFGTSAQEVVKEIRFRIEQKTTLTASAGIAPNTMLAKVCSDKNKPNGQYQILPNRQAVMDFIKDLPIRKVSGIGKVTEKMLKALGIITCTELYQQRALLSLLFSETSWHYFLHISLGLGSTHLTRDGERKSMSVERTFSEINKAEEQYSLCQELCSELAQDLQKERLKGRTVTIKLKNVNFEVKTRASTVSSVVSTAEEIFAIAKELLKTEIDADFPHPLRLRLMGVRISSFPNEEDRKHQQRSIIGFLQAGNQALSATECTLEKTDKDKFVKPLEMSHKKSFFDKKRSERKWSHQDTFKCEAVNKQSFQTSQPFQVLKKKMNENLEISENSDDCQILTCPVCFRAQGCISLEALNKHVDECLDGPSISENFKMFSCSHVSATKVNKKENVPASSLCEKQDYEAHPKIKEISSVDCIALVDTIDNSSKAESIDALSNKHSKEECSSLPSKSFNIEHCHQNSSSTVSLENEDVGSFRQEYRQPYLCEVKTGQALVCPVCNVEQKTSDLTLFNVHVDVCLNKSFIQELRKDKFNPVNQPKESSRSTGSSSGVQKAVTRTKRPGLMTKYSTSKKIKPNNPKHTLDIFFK
#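 Activity was followed as the change in fluorescence between reads at 0 and 10 min after starting the reaction with 50 nM substrate. Beforehand, 10 nM polymerase had been preincubated with compound for 15 min at room temperature.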
# PI5P4K alpha inh: inhibitors of human PI5P4K alpha; P48426; actives 1.2% (n = 330,000); max response, %; PI5P4Kalpha enzyme, ADP-Glo luminescence, 60 min; hits give low values; active = max response of -50% or lower; inconclusive = between -30% and -50%; inactive = -30% or higher; note: value at the top dose of about 77 µM
#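 Single end-point luminescence (ADP-Glo) quantified ADP from PI5P4Kalpha turnover; ATP 5 microM final, 1 h at RT, 0.1% CHAPS and 0.28 mM EGTA in HEPES pH 7.4.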
# POLH inh: DNA polymerase eta (human) inhibition; Q9Y253; recombinant Pol eta, fluorescent DNA replication assay; Potency, µM (top dose mostly 114 µM), actives largely listed as inhibitors; actives 1.2% (n = 390,000); AID 588591
#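 Pol eta at 10 nM preincubated with compounds 15 min at room temperature; reaction started with fluorescent substrate (50 nM final) and read kinetically at 0 and 10 min.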
# POLB inh: blocks human DNA polymerase beta activity. Potency, µM (highest dose often 114 µM), usual class: inhibitors. Pol beta primer extension/strand displacement, fluorescence kinetic. actives 1.3% (n = 340,000)
#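 Pol beta (10 nM) was preincubated with compound for 15 min at room temperature. The reaction was then started with 50 nM substrate and read immediately and after a further 10 min at room temperature.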
# Pol iota inh: inhibitors of human DNA polymerase iota; AID 588590; actives 1% (n = 390,000); Pol iota fluorescent replication assay, 10 min; Potency, µM (series often up to 115 µM), usual class: inhibitors; Q9UNA4
#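 Pol iota at 10 nM preincubated 15 min with compounds at room temperature; reaction started with fluorescent substrate, 50 nM final. Fluorescence read kinetically at 0 and 10 min; buffer-only wells as negative control.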
# WRN helicase inh: inhibitors of human WRN helicase; WRN helicase unwinding, fluorescent forked duplex, kinetic; AID 651768; actives 0.46% (n = 360,000); Q14191; Potency, µM (highest dose often 114 µM), usual class: inhibitors; note: nearly all actives have a fitted effect of over 55% in size
#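 Fluorescence dequenching readout, ex 525 nm/em 598 nm, kinetic mode: forked duplex DNA (100 nM final) with adjacent fluorophore and quencher unwound by WRN (20 nM final) with 2 mM ATP. Compound preincubation 15 min, room temperature.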
# Hits are given with their value; – = inactive; ? = inconclusive; · = not tested or not shown; ! = a repeat was not active; [ ] = dose if it differs, or a comment. The list is not random: actives were taken first. Their share in the collection is about 2.8%. Unless noted, calls come from the whole dose curve; as a rule, active = well fitted curve in the direction sought with a large enough effect; inconclusive = small, poorly fitted or top-dose-only effect, or another doubt; inactive = no such curve, though single readings can be large; an effect the other way counts as inactive or inconclusive.
SMILES,Pol kappa inh,PI5P4K alpha inh,POLH inh,POLB inh,Pol iota inh,WRN helicase inh
COc1cc(/C=C/C(=O)c2c(O)n(CCc3ccccc3)c(=O)[nH]c2=O)ccc1O,–,-65,?,–,–,–
O=C(O)CO.[NH2-].[NH2-].[Pt+2],–[19.4 µM],·,·,·,·,·
NCC(CC(=O)O)C1CCCCC1 (stereo not drawn),–,·,–,–,100µM,–
COC(=O)C1=Nc2ccccc2/C1=C\c1c(O)n(-c2ccc(Br)cc2)c(=O)[nH]c1=O,–,-101.6,35.5µM,?,–,50.1µM
CCOC(=O)C1CCN(/C=C2/C(=O)NC(=S)N(c3cccc(OC)c3)C2=O)CC1,–,–,–,–,–,–
CC[C@@H](CO)NC(=O)[C@H]1C=C2c3cccc4[nH]cc(c34)C[C@H]2N(C)C1,–[19.4 µM],·,·,·,·,·
CCN1/C(=C\C=C\C2=[N+](CC)c3ccccc3C2(C)C)C(C)(C)c2ccccc21,18µM,?,–,25µM,·,45µM
Cc1c(F)c(F)c(COC(=O)C2C(/C=C(\Cl)C(F)(F)F)C2(C)C)c(F)c1F (stereo not drawn),–,·,·,·,·,·
O=C1CC2OCC=C3CN4CCC56c7ccccc7N1C5C2C3CC46 (stereo not drawn),–,·,·,·,·,·
CCn1c(O)c(C=Nc2ccc(N3CCOCC3)cc2)c(=O)n(CC)c1=S,–,–,–,17.8µM,–,–
Cc1[nH]c(=O)n(C(C)(C)C)c(=O)c1Cl,–,·,·,·,·,·
CC(N)C(=O)NCC(=O)NC1CSSCC(C(=O)O)NC(=O)C(CO)NC(=O)C(C(C)O)NC(=O)C(Cc2ccccc2)NC(=O)C(C(C)O)NC(=O)C(CCCCN)NC(=O)C(Cc2c[nH]c3ccccc23)NC(=O)C(Cc2ccccc2)NC(=O)C(Cc2ccccc2)NC(=O)C(CC(N)=O)NC(=O)C(CCCCN)NC1=O (stereo not drawn),–[19.4 µM],·,·,·,·,·
CC1CN(c2ccccc2)NC1=O (stereo not drawn),–,–,–,–,–,–
CN1CCC2(CC1)C(C#N)=C(N)NC(S)=C2C#N,–,?,–,?,–,56.2µM!
O=C(/C=C/c1ccccc1)c1c(O)n(CCc2ccccc2)c(=O)[nH]c1=O,–,–,–,–,–,–
C[C@@H]1O[C@@H](Oc2c(-c3ccc(O)c(O)c3)oc3cc(O)cc(O)c3c2=O)[C@H](O)[C@H](O)[C@H]1O,45µM,?,?,·,35µM,–
CCOC(=O)c1c(C)[nH]c(C)c1S(=O)(=O)N1CCC(C(=O)N2CCN(c3cccc(Cl)c3)CC2)CC1,–,·,–,–,–,·
c1cncc([C@H]2CCCCN2)c1,–[19.4 µM],·,·,·,·,·
C/C(=N\NC(=O)c1ccccc1)c1c(O)n(Cc2ccccc2)c(=O)[nH]c1=O,–,-68,–,–,–,–
COc1ccc(CNC(=O)c2ccc(C(C)C)cc2)cc1,–,–,–,–,–,–
Cc1cc(C=C(C#N)C#N)ccc1N1CCCC1,–,–,–,–,89.1µM,–
C/C(=N\Nc1cccc2ccccc12)c1c(O)n(Cc2ccccc2)c(=O)[nH]c1=O,–,-55,–,–,–,–
CCc1ccc(-n2nc(C)c3c(C(=O)NCCc4ccc(OC)c(OC)c4)cc(C)nc32)cc1,–,·,?,–,–,·
CC(C)(c1ccc(OCC2CO2)cc1)c1ccc(OCC2CO2)cc1 (stereo not drawn),–[19.4 µM],·,·,·,·,·
CN(C)C1C(=O)C(C(N)=O)=C(O)[C@@]2(O)C(=O)C3=C(O)c4c(O)cccc4[C@](C)(O)C3C(O)C12 (stereo partly drawn),2.82µM,·,·,·,·,·
SMILES,Pol kappa inh,PI5P4K alpha inh,POLH inh,POLB inh,Pol iota inh,WRN helicase inh
O=C1NC(=O)[C@]2(Cc3ccccc3N3CCN(c4ccccc4)CC32)C(=O)N1c1ccccc1 (stereo partly drawn),?,?,45µM,–,?,–
O=c1[nH]c(=S)[nH]c(O)c1N=Nc1ccc(SC(F)F)cc1,–,-57.1,–,–,?,–
COc1ccc(C(=O)Nc2ccccc2C(=O)NC(C(=O)NCc2ccco2)C(C)C)cc1 (stereo not drawn),–,–,8.91µM,–,–,–
O=C1NC(=O)[C@]2(Cc3ccccc3N3CCN(c4ccccc4)CC32)C(=O)N1Cc1ccccc1 (stereo partly drawn),–,?,20µM,–,?,–
CN(C)[C@@H]1C(=O)C(C(N)=O)=C(O)[C@@]2(O)C(=O)C3=C(O)c4c(O)cccc4[C@@](C)(O)C3C[C@@H]12 (stereo partly drawn),79.4µM,–,–,·,?,–
COc1ccccc1C=C1C(=O)NC(=S)NC1=O,–,-85.7,–,·,–,?
Cc1cc(/C=C2\C(=O)NC(=O)N(C)C2=O)c(C)n1-c1ccc2c(c1)OCO2,–,?,?,?,?,–
O=C1NC(=O)N(c2ccc3c(c2)OCO3)C(=O)/C1=C\c1ccc(N2CCCCC2)o1,–,–,–,–,–,–
Cc1cc(C)cc(N2C(=O)NC(=O)/C(=C\c3cccn3-c3ccc(Cl)cc3)C2=O)c1,–,?,22.4µM,–,?,–
O=c1[nH]c(=S)[nH]c(O)c1/C=C1/C=c2ccccc2=N1,–,?,?,–,28µM,–
CC(C)c1cc2c(c(O)c1O)[C@@]1(C(=O)O)CCCC(C)(C)[C@@H]1CC2,–,·,·,·,·,·
CCN(CC)C(=O)c1c(C)[nH]c(=S)c(C#N)c1-c1ccco1,–,-96,–,–,–,50µM
N#CC(C#N)=Cc1cc(O)c(O)c(O)c1,3.16µM,·,2.24µM,–,9.47µM,·
